± gives the standard deviation.
Test system: EfPiwi piRISC loaded with piRNA #1 (26 nt)
Experiment: pre-steady-state target cleavage rate (min^-1); auxiliary factor: 500 nM Ephydatia muelleri Gtsf1; guide: piRNA #1 5'p-UGAGGUAGUAGGUUGUAUAGUAUCCA; MIWI and MILI are mouse PIWI proteins and EfPiwi is from a freshwater sponge; tags in brackets are library labels; higher = faster piRNA-guided slicing of the target
Method: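 Cleave-'n-Seq: a library of target RNAs (target site in constant flanks) at […] was incubated with 1 nM active freshwater sponge Ephydatia fluviatilis Piwi piRISC (synthetic 5'-monophosphorylated piRNA guide) with or without 500 nM EmGtsf1 at 33 °C for 1 min to 16 h. Uncleaved targets were sequenced and the pooled three trials fitted to a burst-and-steady-state model to give the pre-steady-state cleavage rate (min^-1). Sequence is the target site only. Fits with R² ≤ 0 are excluded.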

Sequence | pre-steady-state target cleavage rate
GGAGUGGAUACUAUACUACCUACUACCACA | 0.0024 ± 0.0017
GGAGACCUUACUAUACAACCCACUACCUCA | 0.00926 ± 0.0048
GGAGACCAUACUAUACAACCUACUACCUCC [g2:g23:cont:t1C] | 0.0109 ± 0.0042
GGAGACGAAACUAUACAACCUACAACCUCA | 0.00368 ± 0.0027
GGAGUGGAGACUAUACAACCUACUACCUCA | 0.0807 ± 0.031
GGAGUGGAUAGUAUACAACCUACUUCCUCA | 0.00264 ± 0.0019
GGAGACGAUACAAUACAACCUACUACGUCA | 0.00361 ± 0.0032
GGAGACGAUACUAUACAACCUACUAUCUCA | 0.00856 ± 0.0034
GGAGACCAUACUAUACAACCUACUGCCUCA | 0.00606 ± 0.0025
GGAGACCUAUGUAUACAACCUACUACCUCA [g2:g19:cont:t1A] | 0.00649 ± 0.0034
GGAGACCUUACUAUACAACCUACUACUUCA | 0.0046 ± 0.003
GGAGAGGAUUGUAUACAACCUACUACCUCA | 0.00676 ± 0.0048
GGAGACCAUACUCUACAACCUACUACCUCA | 0.00922 ± 0.0037
GGAGAGGAUACUAUACAAACCUACUACCUCA | 0.0671 ± 0.028
GGAGACCUAUCCAUACAACCUACUACCUCA | 0.0212 ± 0.01
GGAGUGCAUACUAUACAAGCUACUACCUCA | 0.00482 ± 0.002
GGAGACGAUACUAAACAACCUUCUACCUCA | 0.00427 ± 0.004
GGAGAGGAUACUAUACAACCUCUACCUCA | 0.00619 ± 0.0034
GGAGACCAUAGUAUACAACCUACUACCUGA | 0.00396 ± 0.0018
GGAGUGGAUACUAUACAACCUACUGCCUCA | 0.00835 ± 0.0028

Sequence | pre-steady-state target cleavage rate
GGAGUGGAUACUAUUCAACCUACUACCACA | 0.00327 ± 0.0022
GGAGUGGUUACUAUACAACCUACAACCUCA | 0.00227 ± 0.0015
GGAGAGCUUACUAUACAACCUACUACCUCA | 0.0193 ± 0.0089
GGAGUGGAUACUAUACAUACCUACUACCUCA | 0.0107 ± 0.0063
GGAGACCUAACUAUCACAACCUACUACCUCA | 0.00495 ± 0.0033
GGAGACCUAAGCUAUACAACCUACUACCUCA | 0.184 ± 0.066
GGAGACGAUACUAUACUACCAACUACCUCA | 0.0038 ± 0.0023
GGAGACCAUUGAAUACAACCUACUACCUCA | 0.00581 ± 0.0033
GGAGAGGAUACUAUGCAACCUACUACCUCA | 0.242 ± 0.091
GGAGACCAUACUAUUCAAGCUACUACCUCA | 0.00339 ± 0.0032
GGAGACGAUACUAUAGAACCUACUACCUCA | 0.00433 ± 0.0017
GGAGACGAUACUAUACAACCUACUACACUCA | 0.00494 ± 0.0019
GGAGUGGAUACUAAACUACCUACUACCUCA | 0.00956 ± 0.0047
GGAGACCUUACUUUACAACCUACUACCUCA | 0.00728 ± 0.0042
GGAGACCUAUCUAUACAAGCUACUACCUGA | 0.00244 ± 0.0023
GGAGACCUUAACUAUACAACCUACUACCUCA | 0.113 ± 0.039
GGAGUGGAUACUAUACAACCAAGUACCUCA | 0.00281 ± 0.0018
GGAGUGGAUACUAUACAACCUACUUCGUCA | 0.00391 ± 0.0021
GGAGACCAUACUUAUACAACCUACUACCUCA | 0.0757 ± 0.028
GGAGACCAUAAUAUACAACCUACUACCUCA | 0.0856 ± 0.03

Source: the supplement of paper PMC10338343
